# High-throughput results: PubChem BioAssay, Broad Institute
# Rows were chosen to be rich in hits. Some 2.6% of all compounds tested hit in one or more screens of this group.
# NFkB binder – binds human NF-kappa-B p105 on microarray; P19838; Small molecule microarray, anti-His fluorescence binding; calls only; 1.3% of 17,000 active;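 active means spot fluorescence over background significantly raised, with a chance value under 7% in all four replicate spots of the compound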;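 further: probe protein is his-tagged human p50 processed subunit at 1 µg/ml; raw spot fluorescence signals with no normalization applied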
# Target sequence (P19838 1-433 limits assumed): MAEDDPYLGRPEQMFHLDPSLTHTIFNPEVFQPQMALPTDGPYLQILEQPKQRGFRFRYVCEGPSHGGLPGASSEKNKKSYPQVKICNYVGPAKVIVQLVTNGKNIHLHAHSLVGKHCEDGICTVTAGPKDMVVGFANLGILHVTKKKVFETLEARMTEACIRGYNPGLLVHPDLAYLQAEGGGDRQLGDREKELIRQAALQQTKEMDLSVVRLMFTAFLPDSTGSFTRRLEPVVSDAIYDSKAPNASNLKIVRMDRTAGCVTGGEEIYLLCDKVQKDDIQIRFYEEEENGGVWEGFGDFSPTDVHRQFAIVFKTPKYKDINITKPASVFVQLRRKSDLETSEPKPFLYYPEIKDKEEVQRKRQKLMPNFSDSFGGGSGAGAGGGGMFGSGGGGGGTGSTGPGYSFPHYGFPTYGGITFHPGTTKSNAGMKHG
# STAT3 SMM – STAT3 (human) binding | Small molecule microarray, His-STAT3 binding, anti-His fluorescence | P40763 | calls only | AID 624138 | 0.2% of 17,000 active;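 active means compounds whose four printed spots each show fluorescence over background unusually high for their array block, chance value under 7%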
# Myc binder – binds human c-Myc on microarray; P01106; small molecule microarray, His-c-Myc binding, anti-His fluorescence; calls only; 1.5% of 17,000 active; AID 624141;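 active means spot fluorescence over background with P-value below 7% in all four replicate spots, showing protein binding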;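 further: score is binary with 100 for all four spots passing and 0 otherwise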
# mut p53 SMM – binds human mutant p53 on microarray; AID 624136; calls only; small molecule microarray binding, anti-GST fluorescence; 0.4% of 17,000 active;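 active means compounds whose four printed spots each glow above background more than chance allows, each with a p-value under 7%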
# p53 PUMA act – restores mutant p53 pathway signaling in SW480 cells. activation, % at 9.98 µM. SW480 PUMA-promoter luciferase, p53 mutant reactivation. 1.5% of 28,000 active; in the data active means activation above about 52%
# An asterisk follows results filed as active; i = inactive; x = not tested or not shown; + = active, no number.
SMILES,NFkB binder,STAT3 SMM,Myc binder,mut p53 SMM,p53 PUMA act
Cc1ccc(NC(=O)CN(c2cc(Cl)c(Cl)cc2Cl)S(C)(=O)=O)cc1Cl,x,x,x,x,-44.8
O=C(CC1NC(=O)NC1=O)Nc1ccc(F)cc1 (stereo not drawn),x,x,x,x,-1.8
C=CCOC(=O)[C@H]1[C@@H]2C(=O)O[C@@H](c3ccccc3)[C@@H](c3ccccc3)N2[C@@H](c2ccc(OCCOC(=O)[C@@H]3C[C@@H]4C(=O)NCC(=O)N4[C@@H]3c3ccc(O)cc3)cc2)[C@]12C(=O)Nc1ccc(I)cc12,i,i,i,i,x
O=C(O)CSc1cn(Cc2ccccc2)c2ccccc12,x,x,x,x,-9.2
CC(C)NC(=O)Nc1ccc2c(c1)C(=O)N([C@@H](C)CO)C[C@@H](C)[C@H](CN(C)Cc1ccccc1)OCCCC[C@@H](C)O2,i,i,i,i,5.3
CCC(C)(C)C(=O)N1CCC(C(=O)OC)CC1,x,x,x,x,-2.9
COc1cccc2cc(C(=O)C3C(=O)C(=O)N(c4nc(C)c(C)s4)C3c3ccco3)oc12 (stereo not drawn),i,i,+,i,1.6
CC(=O)OC1/C=C(/C(=O)O)CC/C=C(/C)C(=O)/C=C\C1(C)C (stereo not drawn),i,i,i,i,-58.8
COc1ccc2c(c1)c(=O)oc1cc(OCC(=O)Nc3cc(C)cc(C)c3)ccc12,i,i,i,i,10.6
COCc1cc(C)n(CC(=O)Nc2cc(Cl)ccc2OC)c(=O)c1C#N,x,x,x,x,-3.3
COc1ccc2nc(Nc3nc(C)c(CCC(C)C)c(=O)[nH]3)nc(C)c2c1,+,i,i,i,29.7
c1ccc(OCCCc2nc(-c3ccccn3)no2)cc1,i,i,i,i,68.9*
COc1ccc(-c2coc3cc(OC(C)=O)cc(OC(C)=O)c3c2=O)cc1,i,i,i,i,129.6*
Cc1cc(=O)[nH]c(SCCOc2ccc(Br)cc2Cl)n1,x,x,x,x,80.5*
Cc1csc(SCC(=O)Nc2ccc3c(c2)OCCO3)n1,x,x,x,x,60.8*
Cc1noc(C)c1S(=O)(=O)N(C)C[C@@H]1OCCCC[C@H](C)Oc2ccc(NC(=O)NC(C)C)cc2C(=O)N([C@H](C)CO)C[C@H]1C,+,i,+,i,1.0
COC(=O)c1cc2cc(O)c(-c3c(O)cc4cc(C(=O)OC)oc(=O)c4c3O)c(O)c2c(=O)o1,i,i,i,i,4.7
COc1ccccc1/C=C/C(=O)N1CCCC(c2ccccc2)C1 (stereo not drawn),x,x,x,x,101.4*
COC(=O)c1ccccc1NC(=O)CC1Sc2ccc(C(F)(F)F)cc2NC1=O (stereo not drawn),x,x,x,x,0.3
Brc1ccc(-c2cnc3ccccc3n2)s1,x,x,x,x,74.3*
C[C@H](CO)N1C[C@H](C)[C@@H](CN(C)C(=O)CCC(F)(F)F)OCCCC[C@H](C)Oc2ccc(NS(C)(=O)=O)cc2C1=O,+,i,+,i,7.9
CC(C)NC(=O)Nc1ccc2c(c1)C(=O)N([C@@H](C)CO)C[C@@H](C)[C@@H](CN(C)S(=O)(=O)c1ccccc1)OCCCC[C@@H](C)O2,i,+,+,i,5.4
C[C@@H]1CCCCO[C@@H](CN(C)C(=O)Nc2cccc3ccccc23)[C@H](C)CN([C@H](C)CO)C(=O)c2cc(N(C)C)ccc2O1,+,i,+,i,-37.6
C[C@@H]1CN([C@@H](C)CO)C(=O)c2cc(NC(=O)c3ccncc3)ccc2O[C@@H](C)CCCCO[C@@H]1CN(C)C(=O)Nc1ccccc1,i,i,i,i,4.3
CCC(=O)Nc1ccc2nc(SCc3ccccc3C#N)sc2c1,i,i,i,i,48.9
SMILES,NFkB binder,STAT3 SMM,Myc binder,mut p53 SMM,p53 PUMA act
[N-]=[N+]=NCc1ccccc1C[C@@]1(C(=O)N2CCCCC2)N=C(c2ccc(OCCCO)cc2)O[C@@H]1c1ccccc1,i,+,i,i,x
Cc1cccc2c1N(C)C(=O)C2(O)CC(=O)c1ccco1 (stereo not drawn),i,i,i,i,-14.1
COc1ccccc1-c1cc(-c2ccccc2)nc(SCC(N)=O)c1C#N,i,i,i,i,0.7
CC(=O)OC(C)(C)[C@@H]1Cc2cc3ccc(=O)oc3cc2O1,i,i,i,i,40.2
Cc1ccnc(NS(=O)(=O)c2ccc(NC(=O)c3csc4c3CCCC4)cc2)n1,x,x,x,x,3.3
Cc1ccc(-c2cc(C(=O)NCc3cccnc3)c3cc(Br)ccc3n2)cc1,x,x,x,x,67.0*
Cc1ccc2cc(S(=O)(=O)NCCC(=O)O)ccc2c1,i,i,+,i,12.3
COC(=O)CN1C(=O)CN(c2nc(C)cc(C)n2)C1=O,i,i,i,i,-13.5
CCOC(=O)CSc1ncnc2c1sc1nc3c(cc12)COC(C)(C)C3,x,x,x,x,-16.7
C[C@H]1CN([C@@H](C)CO)C(=O)Cc2cc(NS(=O)(=O)c3ccc(Cl)cc3)ccc2O[C@@H]1CN(C)CC1CCCCC1,+,i,+,+,-0.7
O=C1c2ccccc2C(=O)N1CCCc1nc(-c2ccccn2)no1,x,x,x,x,10.8
Cc1ccc(NC(=O)CNC(=O)c2ccco2)cc1,i,i,i,i,58.8*
C[C@H]1CCCCO[C@@H](CN(C)C(=O)Nc2ccccc2)[C@@H](C)CN([C@@H](C)CO)C(=O)c2cc(NC(=O)c3ccncc3)ccc2O1,i,i,i,i,3.0
Cc1cc2nc(Sc3c([N+](=O)[O-])nc(C)n3Cc3ccccc3)[nH]c2cc1C,x,x,x,x,76.5*
COc1ccccc1CC(CC(=O)O)C(=O)O (stereo not drawn),+,i,+,i,-8.2
NC(=O)CCCc1c[nH]c2ccccc12,x,x,x,x,78.9*
C=CCOC(=O)[C@H]1[C@@H]2C(=O)O[C@@H](c3ccccc3)[C@@H](c3ccccc3)N2[C@@H](c2ccc(OCCOC(=O)[C@@H]3C[C@@H]4C(=O)NCC(=O)N4[C@@H]3c3ccc(O)cc3)cc2)[C@]12C(=O)Nc1ccccc12,+,i,i,i,x
O=C(CN1C(=O)c2cccc3cccc1c23)Nc1ccc(S(=O)(=O)N2CCCCC2)cc1,x,x,x,x,-0.8
CCc1ccc(OCC(=O)Nc2ccccc2C(=O)OC)c(Br)c1,x,x,x,x,58.7*
c1ccc(CCn2c3ccccc3c3nnc(SCc4ccc5nonc5c4)nc32)cc1,x,x,x,x,61.5*
CC(C)NC(=O)Nc1ccc2c(c1)C(=O)N([C@@H](C)CO)C[C@H](C)[C@@H](CN(C)Cc1ccccc1)OCCCC[C@@H](C)O2,i,i,+,i,-1.3
